In ChEMBL document CHEMBL2218924, “A broad activity screen in support of a chemogenomic map for kinase signalling research and drug discovery” (Biochem J, 2013):

How the values were obtained:
[1] = biological target: T1, Serine/threonine-protein kinase BRSK1 (Homo sapiens) (UniProt Q8TDC3); settings: at 1 µM
T1 sequence (whole entry): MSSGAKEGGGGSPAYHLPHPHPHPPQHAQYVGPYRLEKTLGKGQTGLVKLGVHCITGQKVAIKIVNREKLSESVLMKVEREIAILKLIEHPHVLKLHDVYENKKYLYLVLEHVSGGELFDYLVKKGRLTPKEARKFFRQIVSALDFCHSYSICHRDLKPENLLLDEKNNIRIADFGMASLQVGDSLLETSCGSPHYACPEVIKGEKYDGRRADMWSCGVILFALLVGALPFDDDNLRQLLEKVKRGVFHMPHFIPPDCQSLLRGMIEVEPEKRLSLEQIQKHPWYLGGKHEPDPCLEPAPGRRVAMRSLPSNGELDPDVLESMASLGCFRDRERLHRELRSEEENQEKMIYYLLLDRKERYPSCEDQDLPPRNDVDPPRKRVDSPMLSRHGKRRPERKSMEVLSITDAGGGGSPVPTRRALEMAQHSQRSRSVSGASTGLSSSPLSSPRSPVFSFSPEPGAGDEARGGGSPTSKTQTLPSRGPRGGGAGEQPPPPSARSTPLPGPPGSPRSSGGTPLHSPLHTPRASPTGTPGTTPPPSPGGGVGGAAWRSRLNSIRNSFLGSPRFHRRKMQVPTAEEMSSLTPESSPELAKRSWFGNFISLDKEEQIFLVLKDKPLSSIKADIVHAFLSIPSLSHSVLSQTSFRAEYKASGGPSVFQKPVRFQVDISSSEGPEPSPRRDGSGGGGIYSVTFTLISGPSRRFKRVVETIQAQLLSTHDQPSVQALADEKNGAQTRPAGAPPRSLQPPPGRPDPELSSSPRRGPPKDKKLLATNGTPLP

[2] = biological target: T1, Serine/threonine-protein kinase BRSK1 (Homo sapiens); settings: at 10 µM
[3] = biological target: T2, Serine/threonine-protein kinase BRSK2 (Homo sapiens) (UniProt Q8IWQ3); settings: at 1 µM
T2 sequence (whole entry): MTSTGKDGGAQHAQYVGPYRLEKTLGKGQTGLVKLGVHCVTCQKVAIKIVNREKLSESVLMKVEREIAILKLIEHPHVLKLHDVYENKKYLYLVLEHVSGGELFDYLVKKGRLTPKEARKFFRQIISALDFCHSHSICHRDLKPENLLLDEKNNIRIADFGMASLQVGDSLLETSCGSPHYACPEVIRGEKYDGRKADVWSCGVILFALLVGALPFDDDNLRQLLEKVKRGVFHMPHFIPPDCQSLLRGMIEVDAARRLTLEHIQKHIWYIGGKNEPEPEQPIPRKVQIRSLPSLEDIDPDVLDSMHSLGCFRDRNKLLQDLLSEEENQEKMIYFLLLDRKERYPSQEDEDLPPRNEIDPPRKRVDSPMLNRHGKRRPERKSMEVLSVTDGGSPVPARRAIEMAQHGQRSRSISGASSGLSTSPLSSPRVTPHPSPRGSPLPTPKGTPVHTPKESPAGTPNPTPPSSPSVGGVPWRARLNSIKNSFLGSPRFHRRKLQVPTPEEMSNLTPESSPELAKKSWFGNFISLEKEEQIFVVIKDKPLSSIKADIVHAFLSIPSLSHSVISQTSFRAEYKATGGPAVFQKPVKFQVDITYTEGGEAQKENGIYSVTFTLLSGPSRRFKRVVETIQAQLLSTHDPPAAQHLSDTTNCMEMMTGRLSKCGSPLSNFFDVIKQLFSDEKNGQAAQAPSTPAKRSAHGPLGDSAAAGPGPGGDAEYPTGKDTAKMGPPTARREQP

[4] = biological target: T2, Serine/threonine-protein kinase BRSK2 (Homo sapiens); settings: at 10 µM
[5] = biological target: T3, Cyclin-dependent kinase 1/cyclin B1 (Homo sapiens) (UniProt P06493+P14635); settings: at 1 µM
[6] = biological target: T3, Cyclin-dependent kinase 1/cyclin B1 (Homo sapiens); settings: at 10 µM
[7] = biological target: T4, Cyclin-dependent kinase 2/cyclin A (Homo sapiens) (UniProt P24941+P20248+P78396); settings: at 10 µM
[8] = biological target: T5, Cyclin-dependent kinase 2/cyclin E (Homo sapiens) (UniProt P24864+P24941+O96020); settings: at 1 µM
[9] = biological target: T5, Cyclin-dependent kinase 2/cyclin E (Homo sapiens); settings: at 10 µM
[10] = biological target: T4, Cyclin-dependent kinase 2/cyclin A (Homo sapiens); settings: at 1 µM

T3 sequence (P06493 whole entry, looked up): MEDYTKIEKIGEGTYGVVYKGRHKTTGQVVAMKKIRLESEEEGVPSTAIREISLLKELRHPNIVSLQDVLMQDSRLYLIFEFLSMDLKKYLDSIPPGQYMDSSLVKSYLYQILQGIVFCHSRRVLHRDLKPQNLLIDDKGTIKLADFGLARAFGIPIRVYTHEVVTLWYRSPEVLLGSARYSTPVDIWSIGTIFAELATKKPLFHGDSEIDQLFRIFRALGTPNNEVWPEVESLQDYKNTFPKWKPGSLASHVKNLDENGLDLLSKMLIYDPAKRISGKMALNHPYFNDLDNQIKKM
T3 sequence (P14635 whole entry, looked up): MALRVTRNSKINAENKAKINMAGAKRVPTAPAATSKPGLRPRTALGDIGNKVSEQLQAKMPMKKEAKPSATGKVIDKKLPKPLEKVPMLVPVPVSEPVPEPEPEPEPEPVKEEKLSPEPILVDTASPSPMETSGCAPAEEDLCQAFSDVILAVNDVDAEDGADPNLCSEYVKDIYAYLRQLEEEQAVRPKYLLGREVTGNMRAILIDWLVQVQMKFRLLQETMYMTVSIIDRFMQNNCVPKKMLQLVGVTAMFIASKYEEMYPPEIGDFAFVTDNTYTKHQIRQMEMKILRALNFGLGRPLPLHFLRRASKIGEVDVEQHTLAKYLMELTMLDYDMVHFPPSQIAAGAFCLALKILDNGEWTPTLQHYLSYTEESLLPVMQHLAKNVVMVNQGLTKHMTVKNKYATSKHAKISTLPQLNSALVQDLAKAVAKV

| Structure (SMILES) | residual activity [1] | residual activity [2] | residual activity [3] | residual activity [4] | residual activity [5] | residual activity [6] | residual activity [7] | residual activity [8] | residual activity [9] | residual activity [10] |
| --- | --- | --- | --- | --- | --- | --- | --- | --- | --- | --- |
| O=c1cc(N2CCOCC2)oc2c1ccc1ccccc12 | 91% | 96% | 102% | 108% | 106% | 91% | 87% | 95% | 97% | – |
| CC(C)[C@H](CO)Nc1nc(Nc2cc(N)cc(Cl)c2)c2ncn(C(C)C)c2n1 | 91% | 75% | – | – | – | – | – | – | – | – |
| O=C(O)/C=C/c1cc(Br)c(Br)c(Br)c1Br | 103% | 49% | 91% | 45% | 109% | 56% | 67% | 100% | 91% | – |
| O=C(c1ccccc1)c1ccc(N2CCOCC2)cc1O | 83% | 119% | 112% | 113% | – | 94% | 72% | – | – | 119% |
| COc1cc2nccc(Oc3ccc(NC(=S)NC(=O)c4ccccc4C)cc3)c2cc1OC | 100% | 56% | 89% | 89% | – | – | – | – | – | – |
| CC(C)(C)c1nc2c3ccc(F)cc3c3c(=O)[nH]ccc3c2[nH]1 | 32% | 7% | 13% | 4% | – | – | – | – | – | – |
| O=C1C(Cl)=C(N2C(=O)CCC2=O)C(=O)c2ccccc21 | 82% | 79% | 118% | 92% | – | – | 89% | 95% | 98% | 86% |
| CN([C@@H](Cc1ccc(OS(=O)(=O)c2cccc3cnccc23)cc1)C(=O)N1CCN(c2ccccc2)CC1)S(=O)(=O)c1cccc2cnccc12 | – | 74% | – | 79% | – | – | 98% | – | – | – |
| CCCCc1c(-c2ccc(OC)cc2)[nH]c2nccnc12 | – | – | 104% | – | 31% | 26% | 25% | 30% | 46% | 48% |
| c1ccc(-c2cnc(Nc3ccc(OCCN4CCCC4)cc3)s2)cc1 | 46% | 42% | – | – | 113% | 62% | 70% | – | – | 147% |
| NCCNc1ncc(C(N)=O)c(Nc2cccc(C(F)(F)F)c2)n1 | – | – | – | – | – | 43% | 65% | – | 47% | 131% |
| Fc1ccc(-c2nc3n(c2-c2ccncc2)CCS3)cc1 | 99% | 100% | – | – | 100% | 95% | 89% | – | 94% | 83% |
| COc1cc2ncnc(Nc3cccc(Cl)c3)c2cc1OC | 14% | 17% | – | – | – | – | – | 109% | 105% | 138% |
| O=C1NC(=O)C(c2cn(CCCn3ccnc3)c3ccccc23)=C1Nc1ccccc1 | 59% | 75% | – | – | – | – | 21% | 76% | 24% | 103% |
| O=S(=O)(c1cccc2cnccc12)N1CCCNCC1 | – | 84% | – | 80% | – | – | – | – | – | – |
| Nc1n[nH]c2nc3ccccc3nc12 | 80% | 48% | – | – | 96% | 59% | 44% | 83% | 46% | 86% |
| O=c1c(-c2ccc(F)cc2)c(-c2ccncc2)[nH]n1-c1ccc(Cl)cc1 | 100% | 59% | – | 76% | – | – | – | – | 102% | 99% |
| NC(=O)c1cccc(-c2cc(Nc3ccc(OC(F)(F)F)cc3)ncn2)c1 | – | – | – | – | – | – | 94% | – | – | 139% |
| CCCCc1c(-c2ccc(O)cc2)[nH]c2nccnc12 | 88% | 88% | – | – | 29% | 18% | – | 20% | 16% | – |
| Cn1sc(=O)n(Cc2ccccc2)c1=O | 86% | 83% | – | – | – | – | 79% | 96% | 95% | 79% |

| Structure (SMILES) | residual activity [1] | residual activity [2] | residual activity [3] | residual activity [4] | residual activity [5] | residual activity [6] | residual activity [7] | residual activity [8] | residual activity [9] | residual activity [10] |
| --- | --- | --- | --- | --- | --- | --- | --- | --- | --- | --- |
| O=C1Cc2c([nH]c3ccc(Br)cc23)-c2ccccc2N1 | 64% | 37% | – | – | 52% | 9% | – | 36% | 2% | – |
| CCN1/C(=C/C(C)=O)Sc2ccc(OC)cc21 | – | – | – | – | – | – | – | 81% | 76% | – |
| O=C(Nc1ccc(Cl)cc1)c1ccccc1NCc1ccncc1 | – | 126% | – | – | – | – | – | – | – | 126% |
| COc1cc2c(cc1OC)-c1n[nH]c(Nc3cccc(F)c3)c1C2 | – | – | 104% | – | 114% | 103% | – | 98% | 68% | – |
| COc1ccc(-c2cnc3c(-c4ccsc4)cnn3c2)cc1 | – | – | – | – | – | – | – | 99% | 96% | – |
| Nc1nccc(-c2c(-c3ccc(F)cc3)ncn2C2CCNCC2)n1 | – | – | 128% | 82% | 115% | – | 77% | – | – | 79% |
| O=C1Nc2ccccc2/C1=C\c1c(Cl)[nH]c2ccccc12 | – | 46% | – | – | – | 68% | 57% | 82% | 58% | 83% |
| O=C(Nc1nc2ccccc2n1CCN1CCOCC1)c1cccc([N+](=O)[O-])c1 | 83% | 78% | – | – | 114% | 103% | – | 106% | 104% | – |
| COc1cc2nccc(Oc3ccc(NC(=O)Nc4cc(C)on4)c(Cl)c3)c2cc1OC | 65% | 46% | – | – | – | – | 99% | – | – | 106% |
| COc1ccc(CNC(=O)Nc2ncc([N+](=O)[O-])s2)cc1 | – | – | – | – | – | – | 79% | – | – | 78% |
| COc1ccc(COc2ccc(Cc3cnc(N)nc3N)cc2OC)cc1 | – | – | 99% | 115% | – | 109% | – | – | – | – |
| O=C1NC(=O)C(c2cn(CCCO)c3ncccc23)=C1c1cnccn1 | 94% | 84% | – | 74% | 72% | 63% | 59% | 87% | 64% | 84% |
| Nc1ncnc2c1c(-c1ccc(Oc3ccccc3)cc1)cn2C1CCCC1 | 17% | – | 63% | 61% | 104% | 85% | 72% | 94% | 79% | 113% |
| O=C1Cc2c([nH]c3ccc([N+](=O)[O-])cc23)-c2ccccc2N1 | – | – | 32% | 20% | 47% | 23% | 10% | – | 11% | 14% |
| CSc1nc(-c2ccc(F)cc2)c(-c2ccnc(NC(C)c3ccccc3)c2)[nH]1 (configuration not stated) | 100% | 55% | – | – | 98% | 86% | 80% | 96% | 86% | – |
| CCOC(=O)c1c(C)[nH]c(/C=C2\C(=O)Nc3ccccc32)c1C | – | – | – | – | – | – | 100% | 99% | 95% | 140% |
| N#C/C(=C\c1ccc(O)c(O)c1)C(=O)NCc1ccccc1 | – | – | – | – | – | – | 85% | – | – | – |
| N#Cc1c(NC(=O)c2cccc3ccccc23)sc2c1CCCC2 | – | – | – | 90% | – | – | 90% | 96% | 94% | 96% |
